Screens deposited in PubChem BioAssay by National Center for Advancing Translational Sciences (NCATS).
RORg inh: qHTS for inhibitors of ROR gamma transcriptional activity; Drosophila S2 Gal4-RORgamma UAS-luciferase reporter, 20 h; Potency, µM (titrated, usually from 53.6 µM), inactives show at the top dose activity change, negative = inhibition, actives largely listed as inhibitors; hit rate 5.4% among 310,000; further: on the % scale 0 is the no-effect control and ±100 the full control effect; nearly all actives have a fitted effect of over 60% in size
Target sequence (P51450 whole entry, looked up, the tested form may be a part): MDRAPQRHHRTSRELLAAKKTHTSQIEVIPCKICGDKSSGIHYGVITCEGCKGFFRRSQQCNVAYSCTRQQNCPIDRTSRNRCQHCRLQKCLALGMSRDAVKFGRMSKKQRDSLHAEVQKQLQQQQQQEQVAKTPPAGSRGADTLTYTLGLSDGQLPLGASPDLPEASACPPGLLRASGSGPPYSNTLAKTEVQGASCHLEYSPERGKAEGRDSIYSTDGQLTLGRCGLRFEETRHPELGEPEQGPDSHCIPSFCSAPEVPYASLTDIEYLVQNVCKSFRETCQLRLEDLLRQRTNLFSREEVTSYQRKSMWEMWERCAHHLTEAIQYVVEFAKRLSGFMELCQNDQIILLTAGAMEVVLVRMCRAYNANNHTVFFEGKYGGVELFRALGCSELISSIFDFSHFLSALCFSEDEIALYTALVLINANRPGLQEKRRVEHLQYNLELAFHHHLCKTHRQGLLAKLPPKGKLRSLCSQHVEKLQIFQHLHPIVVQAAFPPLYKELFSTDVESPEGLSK
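In this cell-based reporter format, copper sulfate (700 uM final) drives Gal4–ROR gamma fusion expression from a metallothionein promoter in Drosophila Schneider cells; compounds preincubated 1 hr, reporter read after 20 hr at ambient temperature.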
MCF10A rereplic: A quantitative high throughput screen for small molecules that induce DNA re-replication in MCF 10a normal breast cells; MCF 10A DNA re-replication, Hoechst nuclear intensity, 48 h; Potency, µM (series often up to 46.1 µM), without a hit: at the highest dose activity, positive = re-replication, actives largely listed as activators; hit rate 2.9% among 350,000; AID 624296, 2012; further: % of control where 0% means no effect; nearly all actives have a fitted effect of over 50% in size
SW480 rerep: A quantitative high throughput screen for small molecules that induce DNA re-replication in SW480 colon adenocarcinoma cells; SW480 DNA re-replication, Hoechst DNA content imaging, 48 h; Potency, µM (highest dose often 46.1 µM), for inactives: top-dose re-replication activation, most hits filed as activators; hit rate 1.8% among 340,000; further: % of control where 0% means no effect; nearly all actives have a fitted effect of over 55% in size
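First, 250 cells per well were seeded. Next, compound or vehicle (23 nL) was pinned in, plates sat 48 hr at 37 C. Finally Hoechst was added for 40 min before fluorescence scanning.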
ELG1 repair inh: qHTS screen for small molecules that inhibit ELG1-dependent DNA repair in human embryonic kidney (HEK293T) cells expressing luciferase-tagged ELG1; HEK293T ELG1-luciferase reporter, luminescence, 16 h; DNA damage induced by 5-fluorouridine; Potency, µM (top dose mostly 46.1 µM), for inactives: at the highest dose activity change, negative = inhibition, actives largely listed as inhibitors; hit rate 2.3% among 330,000; AID 504467, 2011; further: on the % scale 0 is the no-effect control and ±100 the full control effect; nearly all actives have a fitted effect of over 55% in size
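Cells (2,000 per well) received 5-fluorouridine plus test compound or DMSO and were incubated 16 hr at 37 °C, 5% CO2. Luciferase activity was read by luminescence 30 min after ONE-Glo addition; signal suppression marked inhibition of damage-induced ELG1 function.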
VP16 counter: VP16 counterscreen qHTS for inhibitors of ROR gamma transcriptional activity; Drosophila S2 Gal4-VP16 UAS-luciferase, luminescence, 20 h; Potency, µM (top dose mostly 53.6 µM), without a hit: at the highest dose activity, negative = inhibition, actives largely listed as inhibitors; hit rate 3.5% among 310,000; AID 2546, 2010;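 further: Gal4-VP16 expression switched on by copper sulfate through the metallothionein promoter; on the % scale 0 is the no-effect control and ±100 the full control effect; nearly all actives have a fitted effect of over 50% in size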
* marks the source's active call; other numbers are inactive results; ? = inconclusive; · = no result given; ! = repeats disagree; [ ] = dose if it differs, or a comment. This is a sample that favours compounds with a hit; in the whole collection about 10% have one here. The call rests on the fitted dose curve; in most records, active means well fitted curve in the direction sought with a large enough effect; inconclusive means small, poorly fitted or top-dose-only effect, or another doubt; inactive means no such curve, though single readings can be large; an effect the other way counts as inactive or inconclusive. Potency means the concentration at half of the fitted maximal effect.

SMILES | RORg inh | MCF10A rereplic | SW480 rerep | ELG1 repair inh | VP16 counter
O=C(Nc1nnc(SCC(=O)N2CCCCC2)s1)c1ccccc1F | 36% | ? | ? | ? | -21%
CC(C)=NOC[C@@H](O)COCc1ccco1 | 4%[10 µM] | · | · | · | 0%[10 µM]
CCOc1ccc(S(=O)(=O)N2CCN(C(=O)c3cc([N+](=O)[O-])ccc3N3CCOCC3)CC2)cc1 | · | -2% | -11% | 7% | ·
CCC1(CC)Cc2ccccc2-c2nc(CN3CCOCC3)[nH]c(=O)c21 | -24% | 11% | -5% | 22% | -15%
Fc1cccc(F)c1/C=C/c1ccc2ccccc2n1 | ? | 3% | · | ? | ?
O=C(Oc1ccc2ccccc2c1)c1ccco1 | 4% | 6% | -6% | 8% | -9%
CCOc1cc(C)c(S(=O)(=O)Nc2ccc(Cl)cn2)cc1C | 8% | 23µM* | 16% | 5% | -4%
Oc1cccc(/C=N/Nc2cc(N3CCOCC3)nc(N3CCOCC3)n2)c1 | 15%[10 µM] | ? | 5.8µM* | ? | -25%
COc1ccc(N/C=C2\CCc3ccccc3C2=O)cc1 | 8.9µM* | ? | ? | ? | ?
COc1cccc(/C=C2/Sc3ccc(C(=O)NCCN4CCCC4)cc3NC2=O)c1 | -36% | -6% | -4% | 29% | ?
O=C(CCC(=O)OCC(=O)c1ccc(Cl)cc1Cl)Nc1cccc2cccnc12 | 20% | 1% | 2%[9.22 µM] | -18% | -17%
Cc1ccc(CNC(=O)[C@H](C)[C@@H]2C[C@@]2(C)[C@@H](NC(=O)OCc2ccccc2)c2ccccc2)c(F)c1F | 31% | · | · | · | 2%
O=C(N/N=C/c1cn(Cc2ccccc2)c2ccccc12)c1ccncc1 | 2.8µM* | 12% | ? | 18µM* | ?
CC1=NN(c2cccc(C(=O)O)c2)C(=O)/C1=C\C=C/c1ccccc1 | 1.1µM* | ? | 14% | ? | 3.5µM*
CCCC(=O)NC(c1ccc(Cl)cc1Cl)c1ccc2cccnc2c1O (centres undefined) | 5.6µM* | ? | 0.65µM* | ? | 2µM*
CC1CC(C)CN(CCOCCSc2ccc(Cl)cc2)C1 (centres undefined) | -10% | 16µM* | ? | -25% | 6%[10 µM]
COc1ccc(CNC(=O)CN2CCC(NC(=O)c3ccccc3C)CC2)cc1 | 2% | -3% | 1% | -2% | -1%
CCN1CCN(C(=S)NC(=O)c2cccs2)CC1 | 6.3µM* | 0% | -12% | ? | ?
O=C(Nc1ccc(Oc2ccccc2)cc1)C1CCCO1 (centres undefined) | 41% | 7.3µM* | ? | ? | -2%
COc1cc2c(cc1NC(=O)Nc1ccc(C)cc1)oc1ccccc12 | 14% | ? | -1%[9.22 µM] | ? | 4%
Cc1ccc(NC(=O)c2ccc3c(=O)n4c(nc3c2)CCCCC4)nc1 | · | 14% | 1% | 0% | ·
COc1ccc(CCN2C(=O)c3cccc4cccc(c34)C2=O)cc1OC | -29% | 8% | -2% | 6% | -9%
Cc1cc(C)n2nc(SCCCC(=O)c3ccc(F)cc3)nc2n1 | 19% | -1% | -2% | 10% | -1%
O=C(CSc1ncnc2ccccc12)Nc1cccc(S(=O)(=O)N2CCCC2)c1 | 15% | ? | -3% | -9% | -4%
Clc1cccc(N2CCN(CCNc3nc4ccccc4n4cnnc34)CC2)c1 | 36% | 16% | 7% | 21µM* | -1%
SMILES | RORg inh | MCF10A rereplic | SW480 rerep | ELG1 repair inh | VP16 counter
N=C1N(/N=C/c2ccccc2)C(=Nc2ccccc2)C(=S)N1c1ccccc1 | 4.5µM* | 0% | -3% | 18% | 5µM*
C=CCn1c(-c2cc(-c3ccc(C)cc3)nc3ccccc23)n[nH]c1=S | 0.89µM* | ? | 6% | ? | 10µM*
CCOC(=O)Nc1ccc(C(=O)/C=C/c2ccccc2)cc1 | 7.1µM* | ? | ? | ? | ?
Cc1ccc(C)c(OCc2nnc(N)s2)c1 | 13µM* | ? | 0.73µM* | ? | -13%
CC1CCCC2(C1)NC(=S)N(c1ccccc1)N2 (centres undefined) | 13µM* | 15% | -6% | 1% | -9%
COc1ccc(-c2nc3cnc(OC)nc3n(CCc3ccccc3)c2=O)cc1 | 0% | · | · | · | 4%
COc1cc(/C=C(\C(=O)O)c2ccc(S(=O)(=O)N3CCCC3)s2)ccc1OCCC(C)C | · | 2% | -3% | · | ·
COCCN(Cc1nc(C2(c3ccc(C)cc3)CCCC2)no1)C(C)C | -29% | 4% | -5% | -1% | -7%
O=S(=O)(c1ccccc1Oc1ccc(Cl)cc1Cl)N1CCCCC1 | -3% | 2% | -13% | 10% | -12%
CC(=O)Oc1ccc(C(=O)Nc2ccc3c(c2)OCCO3)cc1 | ? | ? | 1% | ? | -29%
Cc1cccn2c(=O)c3cc(C(=O)NCC4CCCO4)c(=N)n(CCN4CCOCC4)c3nc12 (centres undefined) | 9% | 15µM* | 16µM* | -7% | -3%
S=C(NCC1CCCCC1)Nc1ccc(Oc2ccccc2)cc1 | 2.8µM* | 18µM* | 0% | 3% | 5µM*
COc1ccc(CCNC(=O)c2c(O)c3ccccc3[nH]c2=O)cc1 | -37% | ? | -20% | -9% | 4%
CCNC(=S)NNC(=O)CCn1cc(C)cn1 | 6.3µM* | -2% | 0% | 0% | ?
CCOc1ccc(-c2nnc(NC3=NCCCCC3)o2)cc1 | -16% | 8% | -32% | ? | -21%
COc1cccc(-c2ncc3ccccc3c2COC(=O)c2ccccc2C(=O)O)c1 | · | -1% | -61%[9.22 µM] | 1% | ·
Cc1ccccc1C(=O)NC(=S)NC1CCS(=O)(=O)C1 (centres undefined) | -9% | 1% | 12% | 1% | -4%
CC(=O)c1c(C)[nH]c(C(=O)OCCOc2ccccc2)c1C | 11µM* | -1% | -3% | ? | 8.9µM*
Cc1cccc(N2CCN(C(=O)c3ccc4nc(-c5ccco5)c(-c5ccco5)nc4c3)CC2C)c1 (centres undefined) | ? | 12µM* | ? | ? | -4%
COC(=O)c1sccc1N/N=C/c1ccc(OC)c(OC)c1OC | ? | 23µM* | 11% | ? | -7%
O=C(O)C(C1CCCCC1)C1(O)CCCC1 (centres undefined) | · | 0% | -2% | · | ·
Cc1ccc(NC(=S)NNC(=O)C2CC2c2ccc(C)cc2)cc1 (centres undefined) | 11µM* | 8% | 39% | -3% | ?
O=C(NNc1nc2c(F)cc(F)cc2s1)C1=COCCO1 | 8.9µM* | 1% | -1% | 7% | -27%
Cc1ccc(-c2cc3c(N=O)c4ccccc4c-3n[nH]2)cc1 | 10µM* | -10% | -3% | ? | ?
NCCNC[C@@H]1COC2(CCCCCCCCCCC2)O1 | -33% | ? | ? | ? | 2%
CCOC(=O)N1CCC(NC(=O)c2cc3cc4cc(OC)ccc4nc3o2)CC1 | 14% | 14% | -5% | 23µM* | -12%
Cc1cccc(NC(=S)NCCC(c2ccccc2)c2ccccc2)c1 | 4µM* | ? | 9% | ? | 7.1µM*
